# INS-1E GSIS act = primary screen for activators of insulin secretion dependent on glucose, INS-1E cells, GLuc reporter luminescence | 0.61% of 370,000 active | activation, % at 16.6 µM | INS-1E GLuc reporter insulin secretion, 2-3 h | AID 743287;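 active = lowest replicate activation of at least 40%, so every replicate reaches that level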;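 also: 0% = median of neutral control wells and 100% = median of IBMX positive control wells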
# MITF act = increases MITF-driven TRPM1 promoter luciferase signal | SK-MEL-5 TRPM1-promoter luciferase, 24 h; % of positive control, neutral wells = 0 | activation, % at 12.5 µM | 0.75% of 300,000 active | AID 588334;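 active = mean activation of at least 80% with every replicate also reaching 80%; inconclusive = mean reaches 80% but some replicate falls short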;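 also: 0% = neutral control wells and 100% = parthenolide positive control wells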
# Wnt act = activates Wnt/beta-catenin signaling in a reporter cell assay | activator, plate reader | AID 743398 | activation, % at 9.35 µM | 1.2% of 300,000 active; in the data active = activation above about 30%, passing the limit was not always enough; inconclusive = no clear call, values can overlap the other calls;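 also: 0% = neutral control wells and 100% = positive control wells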
# F508del corr = CFTR F508del correction in bronchial cells; CFBE cells, YFP halide quenching; stimulated with forskolin plus potentiator P3; % fluorescence drop versus neutral controls; activity (quench increase), % at 7.58 µM; 0.36% of 350,000 active; AID 720511;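 active = mean added fluorescence quench of at least 8% versus neutral control, with both replicates also reaching 8%; inconclusive = only one of the mean or replicate conditions met; inactive = mean below 8% and not both replicates reaching 8%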;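 also: cells transiently co-express mutant CFTR-F508del with the halide-sensitive YFP; corrector assay measuring rescue of mutant channel to the surface after 24 h compound exposure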
# Env fusion inh = blocks HIV Env-driven cell-cell fusion. inhibition, % at 12.3 µM. HeLa-JRFL Env/CEM21 cell fusion, luciferase. 1.1% of 360,000 active. AID 651610;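 active = mean replicate inhibition score of at least 50 and every replicate individually at or above 50; inconclusive = only one of the two criteria met; inactive = mean below 50 and not all replicates reaching 50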;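 also: 0% = plate neutral controls and 100% = maraviroc near 300 nM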
# * marks the source's active call; other numbers are inactive results; ? = inconclusive; nt = no result given; [ ] = remark or other dose. The list is not random: actives were taken first. Their share in the collection is about 2.7%.
SMILES,INS-1E GSIS act,MITF act,Wnt act,F508del corr,Env fusion inh
COc1ccc(NC(=O)c2ccc(-c3csc(C)n3)cc2)cc1,4,nt,6,1,9
Cc1ccc(C)c(OCC(=O)Nc2nonc2NC(=O)COc2cc(C)ccc2C)c1,129*,-1,-10,nt,68*
COC(=O)C[C@H]1C[C@H]2c3cc(NC(=O)c4cccnc4)ccc3O[C@H]2[C@@H](CO)O1,4,nt,nt,0,3[16.7 µM]
CCS(=O)(=O)N1Cc2ccccc2CC1C(=O)NC(C)C12CC3CC(CC(C3)C1)C2 (stereo not given),nt,7,28,nt,102*
CCOc1ccc(S(=O)(=O)NCc2ccncc2)cc1,nt,-11,nt,nt,85*
Cc1nc(N)nc2c1CCCC2,43*,7,0,nt,nt
CCCNC(=O)[C@@H]1[C@@H](CO)[C@@H]2Cn3c(ccc(C4=CCCC4)c3=O)[C@@H]2N1CCC,-7,nt,nt,0,nt
C[C@@H]1CCCCO[C@@H](CN(C)C(=O)Nc2ccccc2)[C@H](C)CN([C@H](C)CO)C(=O)c2cc(NC(=O)CCC(F)(F)F)ccc2O1,-14,nt,nt,0,66*[16.7 µM]
C[C@H](CO)N1C[C@H](C)[C@H](CN(C)S(=O)(=O)c2ccccc2)Oc2ccc(N(C)C)cc2C1=O,-13,nt,nt,2,-2[16.7 µM]
C=CC[C@]12N=C(c3ccc(OCCCO)cc3)O[C@H]1c1ccccc1CN(Cc1ccccc1)C2=O,nt,nt,nt,-2,-20[16.7 µM]
Cc1nc(-c2ccc(C(=O)Nc3ccc(F)cc3)cc2)cs1,4,10,43*,5,-36
Cc1ccc(S(=O)(=O)c2ccc([N+](=O)[O-])cn2)cc1,45*,-88,-12,-6,-349
CO[C@@H]1CN(C)C(=O)c2cc(NS(=O)(=O)CC(F)(F)F)ccc2OC[C@@H](C)N(C(=O)c2ccc3c(c2)OCO3)C[C@@H]1C,10,nt,nt,-3,nt
COc1ccc2c3c(n(C)c2c1)[C@@H](CO)N(CC1CCOCC1)CC31CN(C(=O)c2cccc(F)c2)C1,1,nt,nt,nt,nt
Cc1ccn2c(Nc3ccccc3)c(-c3ccccn3)nc2c1,-5,-65,-12,-3,66*
COc1ccc(-c2cc3nc(C)cc(C)n3n2)cc1,nt,53,-5,nt,-130
CC(C)c1nnc2c(N(C)S(=O)(=O)c3ccccc3)nc3ccccc3n12,15,17,0,2,-1
O=S(=O)(c1ccc(Cl)cc1)N1CCC(n2cnc3cc(C(F)(F)F)ccc32)CC1,-53,1,nt,nt,64*
C[C@@H]1CN(C)C(=O)c2cccc(N)c2O[C@@H]1CN(C)C,-5,nt,nt,nt,nt
Cc1ccc(S(=O)(=O)N(C)C[C@@H]2Oc3ccc(NC(=O)Cc4ccccc4)cc3CC(=O)N([C@H](C)CO)C[C@@H]2C)cc1,-21,nt,nt,-2,77*[16.7 µM]
CO[C@H]1CN(C)C(=O)c2ccc(NC(C)=O)cc2OC[C@H](C)N(C(=O)C2CCOCC2)C[C@@H]1C,5,nt,nt,0,nt
CN1CCN(C(=O)c2cc(COc3c(F)cccc3F)on2)CC1c1ccccc1 (stereo not given),-8,12,1,2,15
C[C@H](CO)N1C[C@H](C)[C@@H](CN(C)S(=O)(=O)c2ccccc2)Oc2ccc(NS(=O)(=O)c3ccccc3)cc2CC1=O,-3,nt,nt,-5,-6[16.7 µM]
CC(=O)c1cccc(NC(=O)c2cc(C(C)C)on2)c1,nt,nt,-7,-2,-57
CC(=O)C1=C(c2ccc(Br)cc2)C(=O)c2ccccc2C1=O,-35,-83,-26,nt,141*
SMILES,INS-1E GSIS act,MITF act,Wnt act,F508del corr,Env fusion inh
Cc1noc(C)c1NC(=O)Nc1ccc2c(c1)C(=O)N([C@@H](C)CO)C[C@H](C)[C@H](CN(C)CC1CCCCC1)OCCCC[C@H](C)O2,17,nt,nt,1,8[16.7 µM]
C=CC1CN(S(=O)(=O)c2ccc(Br)cc2)C(=O)N1c1ccc(Br)cc1 (stereo not given),nt,nt,nt,4,7[16.7 µM]
COc1ccc(N(CC(=O)NCCSCc2ccc(Cl)cc2)S(C)(=O)=O)cc1Cl,-37,10,-3,3,121*
O=S(=O)(/N=C(/NC(=S)Nc1ccccc1)c1ccccc1)c1ccc(Cl)cc1,1,112*,-1,1,-52
Cc1nc2ccccc2nc(C)c1=NOCc1cccc(Cl)c1,nt,-6,-1,1,69*
CC(C)(C)c1cc(NC(=O)c2cccs2)no1,4,63,31*,-1,-127
CCC(=O)N1C[C@H](O)COC[C@H]2O[C@@H](CC(=O)NC)CC[C@@H]21,nt,nt,nt,0,3[16.7 µM]
N#Cc1ccc(-c2ccc3c(c2)[C@H]2[C@H](CCN2S(=O)(=O)c2ccccc2F)[C@@H](CO)N3)cc1,5,nt,nt,15*,nt
CO[C@@H]1CN(C)C(=O)c2ccc(NC(=O)Nc3ccccc3)cc2OC[C@H](C)N(C(=O)Nc2c(C)noc2C)C[C@H]1C,0,nt,nt,-2,nt
Cc1ccc(NC(=S)Nc2cc(C)on2)cc1,1,nt,49*,-1,-55
O=C(C[C@H]1CC[C@@H]2[C@H](COC[C@@H](O)CN2S(=O)(=O)c2ccc(Cl)cc2)O1)N[C@@H]1CCN(Cc2ccccc2)C1,-4,nt,nt,-1,nt
CCN(C(=O)CSc1ncccn1)c1cccc2ccccc12,48*,-1,-4,2,nt
CCC(=O)N1CC2(CCN(Cc3ccc(Cl)cc3)CC2)c2c([nH]c3cc(OC)ccc23)[C@H]1CO,-7,nt,nt,9.8*,nt
COc1ccc(C2=Nn3c(nnc3-c3ccccc3OC)SC2)cc1OCC1CC1,50*,-50,-19,5,-94
C=CC[C@@H](CC(=O)N[C@H](CO)Cc1ccccc1)C(=O)N[C@H](COC(=O)[C@@H](CC=C)CC(=O)OC(C)(C)C)Cc1c[nH]c2ccccc12,-19,-3,-7,-4,-136
Cc1cc2[nH]c3c4ccccc4nc(C)c3c2cc1C,271*,nt,-7,-16,-180
O=C(C[C@H]1CC[C@@H](NC(=O)c2ccncc2)[C@@H](CO)O1)Nc1ccc(-c2ccccc2)cc1,-2,nt,nt,1,nt
CC(=O)Nc1cc2nn(-c3ccccc3)nc2cc1Cl,nt,30,55*,nt,-143
O=C(CCc1nnc(C2CCCCC2)o1)N1CCN(C2CCCCC2)CC1,-9,2,0,-3,-15
C[C@@H]1CN([C@@H](C)CO)C(=O)c2cccc(NC(=O)c3cnccn3)c2O[C@H]1CN(C)Cc1ccc(Cl)c(Cl)c1,-34,nt,nt,-3,63*[16.7 µM]

# High-throughput results as filed in PubChem BioAssay.
